Laboratory results published in PubChem BioAssay (EPA / NIEHS).
Values joined by “and” are separate entries in the source; they are usually repeats but may differ in a detail not shown here. Equal values may be shown once. Records with an inconclusive call do not appear. A structure can be active in one record and inactive in another. Active and inactive are the calls of the source. The calls were made as follows: active = hit-call score of the fitted dose curve at least 0.9, where 1 is the maximum; inconclusive = response in the unintended direction; inactive = score below 0.9.

Tests used:
[1] = TOX21_p53_BLA_p2_viability: Viability Assessment in the Tox21 HCT-116 p53 Agonism Beta-lactamase Assay, Phase 2 (AID 2283591);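 also: compound exposure lasted 16 h at 37 °C; actives lower the ATP signal meaning cytotoxicity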
Summary of the method: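 HCT116 p53-bla cells, 4000/well, dosed after 5 h plating (217-fold dilution of DMSO stocks) and incubated 16 h at 37C. Viability taken as cellular ATP by CellTiter-Glo luminescence after 30 min RT; signal loss marks cytotoxicity.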

[2] = TOX21_p53_BLA_p3_viability: Viability Assessment in the Tox21 HCT-116 p53 Agonism Beta-lactamase Assay, Phase 3 (AID 2283593);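 also: cells exposed to compound for 16 h before reading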
Summary of the method: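 HCT116 cells, 4000/well, dosed 5 h after plating by pin transfer (217-fold dilution from DMSO stock) and incubated 16 h at 37C, 5% CO2. Viability read as ATP luminescence with CellTiter-Glo after 30 min at room temperature.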

[3] = TOX21_p53_BLA_p4_viability: Viability Assessment in the Tox21 HCT-116 p53 Agonism Beta-lactamase Assay, Phase 4 (AID 2283597);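 also: hits lower the luminescence signal meaning cytotoxicity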
Summary of the method: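 Viability is taken as cellular ATP: after 16 h compound exposure of HCT116 cells and a 2 h room-temperature CCF4-AM substrate step, CellTiter-Glo reagent is added and luminescence is measured 30 min later.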

[4] = TOX21_p53_BLA_p5_viability: Viability Assessment in the Tox21 HCT-116 p53 Agonism Beta-lactamase Assay, Phase 5 (AID 2283600)
Summary of the method: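 Viability is taken from cellular ATP content, measured by luciferase luminescence in the same wells after the beta-lactamase ratio read. Cells are seeded at 4000 per well and exposed to DMSO-dissolved compounds, diluted 217-fold, for 16 h.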

[5] = Tanguay_ZF_120hpf_YSE_legacy: (Legacy) Oregon State University Tanguay Lab 120 Hour Post-fertilization zebrafish Assay for Yolk Sac Edema (AID 2283634)
Summary of the method: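 Readout: presence or absence of yolk sac edema at 120 hpf, fitted upward against DMSO controls. Exposure ran statically from 6 hpf in dechorionated embryos kept at 28C.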

[6] = ATG_XTT_Cytotoxicity: Cytotoxicity Assessment in the Attagene TRANS-FACTORIAL HepG2 Assay (AID 2283584);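 as to AC50: XTT signal for cell number as viability in transfected HepG2 cells; cells exposed to compound for 24 h before reading; active means loss of viability signal versus DMSO baseline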
Summary of the method: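 Transfect HepG2 with GAL4-UAS reporter units, dose compound, incubate 24 h, then measure viable cell number by XTT. Fit concentration response against DMSO baseline.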

[7] = biological target: Cellular tumor antigen p53 (Homo sapiens) (UniProt P04637); assay: TOX21_p53_BLA_p2_ratio: Tox21 HCT-116 p53 Agonism Beta-lactamase Assay, Ratio, Phase 2 (AID 2283592)
Sequence of Cellular tumor antigen p53 (Homo sapiens) (P04637 whole entry, looked up): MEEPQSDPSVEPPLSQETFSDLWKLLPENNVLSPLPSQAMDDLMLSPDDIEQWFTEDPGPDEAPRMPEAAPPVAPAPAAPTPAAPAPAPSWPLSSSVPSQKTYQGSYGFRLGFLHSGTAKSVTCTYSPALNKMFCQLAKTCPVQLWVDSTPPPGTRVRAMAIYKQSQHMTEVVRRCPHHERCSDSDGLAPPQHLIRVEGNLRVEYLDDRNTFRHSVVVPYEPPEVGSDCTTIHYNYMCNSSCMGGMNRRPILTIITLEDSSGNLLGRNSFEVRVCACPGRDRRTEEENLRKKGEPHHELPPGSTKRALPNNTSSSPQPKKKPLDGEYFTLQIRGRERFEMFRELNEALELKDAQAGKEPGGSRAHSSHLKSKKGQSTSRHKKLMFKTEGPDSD
Summary of the method: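 Cleaved-to-uncleaved substrate ratio (460 vs 530 nm) measured in HCT116 cells with an inducible beta-lactamase reporter linked to p53 activity. Compounds incubated 16 h at 37C before 2 h room-temperature CCF4-AM loading.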

[8] = biological target: Cellular tumor antigen p53 (Homo sapiens) (UniProt P04637); assay: TOX21_p53_BLA_p3_ratio: Tox21 HCT-116 p53 Agonism Beta-lactamase Assay, Ratio, Phase 3 (AID 2283596)
Summary of the method: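 Cells were seeded at 4000/well, rested 5 h at 37C, then dosed with DMSO compound solutions (217-fold dilution) for 16 h. CCF4-AM substrate was loaded for 2 h at room temperature, and the 460/530 nm emission ratio was fitted for gain of signal versus DMSO.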

[9] = biological target: Cellular tumor antigen p53 (Homo sapiens) (UniProt P04637); assay: TOX21_p53_BLA_p5_ratio: Tox21 HCT-116 p53 Agonism Beta-lactamase Assay, Ratio, Phase 5 (AID 2283599)
Summary of the method: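 HCT-116 p53-bla cells (4000/well) plated 5 h, dosed with compound (217-fold DMSO dilution) for 16 h at 37 C; CCF4-AM substrate 2 h at room temperature. Activity is the 460/530 nm emission ratio (405 nm excitation), fitted in gain-of-signal direction versus DMSO.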

[10] = biological target: Cellular tumor antigen p53 (Homo sapiens) (UniProt P04637); assay: TOX21_p53_BLA_p4_ratio: Tox21 HCT-116 p53 Agonism Beta-lactamase Assay, Ratio, Phase 4 (AID 2283601)
Summary of the method: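 HCT-116 p53 beta-lactamase reporter cells (4000/well) preincubated 5 h, then compound (217-fold dilution of DMSO stock) for 16 h at 37C. CCF4-AM substrate added 2 h at room temperature; 460/530 nm emission ratio fitted upward versus DMSO.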

Measured: AC50

C1CNCCN1
inactive: [1] | [2] | [3] | [4] | [5]

Nc1ccc(C(=O)O)cc1
inactive: [1]

Cc1ccc([N+](=O)[O-])cc1N
inactive: [5]

[Cl][Sc]([Cl])[Cl]
inactive: [6]

O=C(O)CCC(=O)O
inactive: [6]

CCCCC(C=O)CC (stereo not drawn)
inactive: [6]

CCCCCCCOC(=O)c1ccc(O)cc1
inactive: [6] | [1] | [2] | [8] | [3] | [9] | [4] | [10]
active: [1] 44.8 µM | [7] 58.9 µM and 86.4 µM | [2] 44.2 µM | [8] 74.5 µM | [3] 51.3 µM | [9] 74.3 µM | [10] 68.3 µM

COc1ccc(C(=O)/C(Br)=C\C(=O)O)cc1
active: [1] 86.2 µM | [7] 24.8 µM and 24.2 µM | [2] 74.8 µM | [8] 14.4 µM and 25.8 µM | [3] 76.7 µM and 44.5 µM | [9] 21 µM and 21.6 µM | [4] 39.1 µM | [10] 60 µM and 27.2 µM
inactive: [6] | [1] | [2] | [4]

O=C(O[C@@H]1Cc2c(O)cc(O)cc2O[C@@H]1c1cc(O)c(O)c(O)c1)c1cc(O)c(O)c(O)c1
inactive: [6] | [1] | [7] | [2] | [8] | [3] | [9] | [4] | [10]

[Cl][Eu]([Cl])[Cl]
inactive: [6]

O=C(Nc1ccccc1)c1cc(Cl)ccc1O
inactive: [6] | [2] | [4] | [10]
active: [1] 12.9 µM | [7] 3.55 µM | [8] 4.05 µM | [3] 12.6 µM | [9] 13.7 µM

CCCCCCCC(=O)OCC
inactive: [6]

O=C1c2ccccc2C(=O)c2cc(S(=O)(=O)O)ccc21
inactive: [6]

CCOB(OCC)OCC
inactive: [6]

CCCCCCCCCCCCc1ccc(O)cc1
inactive: [6]
active: [6] 50.4 µM | [7] 65.5 µM | [2] 39.9 µM | [8] 49.9 µM | [3] 16.3 µM | [9] 52.1 µM | [10] 28.3 µM

c1ccc(Nc2cccc3ccccc23)cc1
inactive: [6] | [1] | [2] | [8] | [9] | [4] | [10]
active: [1] 71.1 µM | [7] 77.1 µM and 81.1 µM | [3] 43.6 µM and 82.6 µM | [9] 82.2 µM | [10] 74.3 µM

C=CC(=O)NCOCCCC
inactive: [6]

CCOC(=O)[C@H](O)[C@@H](O)C(=O)OCC
inactive: [6]

CC1(C)[C@@H]2CC[C@@]1(C)C(=O)C2
inactive: [6] | [1] | [7] | [2] | [8] | [3] | [9] | [4] | [10]

Oc1ccc(-c2ccccc2)c(Cl)c1
active: [6] 159 µM | [3] 60.8 µM | [10] 76.2 µM
inactive: [6] | [1] | [7] | [2] | [8] | [9]

C=C(C)C(=O)OCC(O)COc1ccc(C(C)(C)c2ccc(OCC(O)COC(=O)C(=C)C)cc2)cc1 (stereo not drawn)
active: [1] 69.2 µM | [8] 86.7 µM | [3] 46.1 µM
inactive: [6] | [7] | [2] | [9] | [4] | [10]

C=CCNCC=C
active: [8] 84.2 µM
inactive: [6] | [1] | [7] | [2] | [8] | [9] | [4] | [10]

CCC1(C)C(=O)N(Cl)C(=O)N1Cl (stereo not drawn)
inactive: [6]

C=CCOC(=O)c1ccc(C(=O)OCC=C)c(C(=O)OCC=C)c1
inactive: [6]

CC/C=C\C/C=C\C/C=C\CCCCCCCC(=O)OC
inactive: [6]

COc1ccc(-c2coc3cc(O)cc(O)c3c2=O)cc1
inactive: [6] | [1] | [2] | [8] | [3] | [9] | [10]
active: [1] 68.5 µM | [7] 71.6 µM and 72 µM

CC(C)(CO)C(O)C(=O)NCCCO (stereo not drawn)
inactive: [6]

Cc1cc(=O)[nH]c(=O)[nH]1
inactive: [6]

CCOC(=O)C1=NN(c2ccc(Cl)cc2Cl)C(C)(C(=O)OCC)C1 (stereo not drawn)
inactive: [6]

CC(C)C(=O)OCCc1ccccc1
inactive: [6]

CC(CC(C)C)=NO
inactive: [6] | [1] | [7] | [2] | [8] | [3] | [9]

CC(C)c1ccc2ncccc2c1
inactive: [6]

CCCCNS(=O)(=O)c1ccccc1
inactive: [6] | [1] | [7] | [2] | [8] | [3] | [9] | [4] | [10]

CC(C)(C)NC(=O)[C@H]1CC[C@H]2[C@@H]3CC[C@H]4NC(=O)C=C[C@]4(C)[C@H]3CC[C@]12C
inactive: [6] | [1] | [7] | [2] | [8] | [3]

Nc1ccc(Cl)c(N)c1
inactive: [6]

Oc1ccc(/C=C/c2cc(O)cc(O)c2)cc1
inactive: [6] | [1] | [7] | [2] | [8] | [3] | [9] | [4] | [10]

CC=CC(=O)OCC(C)C
inactive: [6]

Cc1ccc2c(c1)CCCN2
inactive: [6]

CC1C(C)(C)C2=C(C(=O)CCC2)C1(C)C (stereo not drawn)
inactive: [6] | [1] | [7] | [2] | [8] | [3] | [9] | [4]

C=C(C)OC(C)=O
inactive: [6] | [1] | [7] | [2] | [8] | [3] | [9] | [4] | [10]

O=C1CCCCC1C1CCCCC1 (stereo not drawn)
inactive: [6]

Cc1c(Cl)cccc1Cl
inactive: [6]

CC(C)C(=O)OCCOc1ccccc1
inactive: [6] | [1] | [7] | [8] | [9] | [4] | [10]

C[Si](C)(C)N[Si](C)(C)C
inactive: [6] | [1] | [7] | [2] | [8] | [3] | [9] | [4] | [10]

Oc1c(Cl)cc(Cl)c(Cl)c1Cl
active: [7] 34.4 µM and 22.5 µM | [8] 17 µM and 27.1 µM | [9] 27 µM and 21.1 µM | [10] 35.5 µM and 18.8 µM
inactive: [6] | [1] | [2] | [3] | [4]

CCCCC1C(=O)N(c2ccccc2)N(c2ccccc2)C1=O
inactive: [6] | [1] | [7] | [2] | [8] | [3] | [9] | [10]

O=C(Cl)c1ccc(C(=O)Cl)cc1
inactive: [6] | [1] | [7] | [2] | [8] | [3] | [9] | [10]

CCCCCCCCCCCC(=O)OCC
inactive: [6] | [1] | [7] | [2] | [8] | [9] | [4] | [10]

CCCCCCCCCCCCCC(=O)OC(C)C
inactive: [6] | [1] | [7] | [2] | [8] | [3] | [9] | [10]

CCCCOC(=O)C(C)CC (stereo not drawn)
inactive: [6] | [1] | [7] | [8] | [3] | [9] | [4] | [10]

Oc1ccccc1Cc1ccccc1O
inactive: [6] | [1] | [7] | [8] | [3] | [10]

CC(C)(CO)COC(=O)C(C)(C)CO
inactive: [6] | [1] | [7] | [2] | [8] | [3] | [9] | [10]

CCCCCCC=O
inactive: [6] | [1] | [7] | [2] | [8] | [3] | [9] | [4] | [10]

CC(=O)CC(=O)Nc1ccccc1C
inactive: [6] | [1] | [7] | [2] | [8] | [9]

O=C(O)c1cc(O)c2ccccc2c1O
inactive: [6] | [1] | [7] | [2] | [8] | [9] | [4] | [10]

CCCCOCCOC(=O)COc1ccc(Cl)cc1Cl
inactive: [6] | [1] | [7] | [8] | [3] | [9] | [4]

CC(=O)OC1CCCCC1C(C)(C)C (stereo not drawn)
inactive: [6] | [1] | [7] | [2] | [8] | [3] | [9] | [10]

CCCC/C=C/C=C\C=O
inactive: [6] | [1] | [7] | [8] | [3] | [9] | [4]

CC(C)CC(=O)OCc1ccccc1
inactive: [6] | [1] | [7] | [2] | [3] | [9] | [4] | [10]

Cc1noc(NS(=O)(=O)c2ccc(N)cc2)c1C
inactive: [6] | [1] | [7] | [2] | [8] | [3] | [9] | [4] | [10]

O=S(=O)(O)c1ccc(Nc2nc(Nc3ccc(C=Cc4ccc(Nc5nc(Nc6ccc(S(=O)(=O)O)cc6)nc(N(CCO)CCO)n5)cc4S(=O)(=O)O)c(S(=O)(=O)O)c3)nc(N(CCO)CCO)n2)cc1
inactive: [6] | [1] | [7]
active: [8] 41.3 µM | [9] 42.6 µM | [10] 37.1 µM

C/C=C/C=C/CCCCCCCO
inactive: [6] | [1] | [7] | [2] | [3] | [9]

CC(C)OC(=O)c1ccccc1
inactive: [6] | [1] | [7] | [2] | [8] | [9] | [10]

CC(C)c1cccc(C(C)C)c1N
inactive: [6] | [1] | [7] | [2] | [8] | [9]
